High-throughput results as filed in PubChem.
Shown are actives, neighbours in structure and some others; about 1.3% of the full set was active somewhere.
Vif-A3F inh – inhibitors of Vif-A3F interaction | Potency, µM (series often up to 46.1 µM), without a hit: at the highest dose activity, negative = active | actives 0.2% (n = 390,000) | HeLa A3F-eYFP + Vif (tagged APOBEC3F with the HIV-1 protein that degrades it), YFP fluorescence increase | AID 602313; note: potency is the fitted concentration of half-maximal effect; % of control where 0% means no effect; nearly all actives have a fitted effect of over 65% in size
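HeLa cells stably expressing Vif plus C-terminally eYFP-tagged A3F were seeded, incubated overnight at 37 deg C, dosed with compound, incubated overnight again at 37 deg C. Yellow fluorescence (Ex 488/Em 500-530) reported blocked Vif-mediated A3F-eYFP degradation.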
Vif-A3G inh – blocks the Vif interaction with human APOBEC3G. HeLa A3G-eYFP + Vif (tagged APOBEC3G with the HIV-1 protein that degrades it), YFP fluorescence, overnight. Q9HC16. Potency, µM (top dose mostly 46.1 µM), for inactives: at the highest dose activity, negative = active, most hits filed as inhibitors. actives 0.076% (n = 410,000). AID 602310; note: potency is the fitted concentration of half-maximal effect; % is set by controls: 0 for no effect and ±100 for the full control effect; nearly all actives have a fitted effect of over 60% in size
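Read-out is eYFP fluorescence (Ex 488/Em 500-530) from Vif-expressing HeLa A3G-eYFP cells; more signal means A3G escaped Vif-mediated degradation. Cells plated overnight, compound pinned in, incubated overnight at 37 deg C.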
TRPML1 agonist – human mucolipin-1 channel agonism. TRPML1-expressing cells, Ca2+ dye fluorescence, FDSS. activation, % (test concentration not listed). actives 0.12% (n = 410,000). Q9GZU1. AID 624414; in the data active = activation above about 50%; inconclusive = mostly about 30% to 49%; note: 0% is about no effect
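Kinetic FDSS Ca2+ read in Tet-induced TRPML1-DL cells (ABD Ca8 dye plus quencher, 45-90 min RT loading): baseline, then compound, then 110 s agonist window; EC80 agonist 54-4 at 4uM final added afterwards for a 110 s antagonist window.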
Glioma ERSR ind – inducers of ER stress response in human glioma cells. Potency, µM, inactives show at the highest dose activation, most hits filed as activators. AID 602332. actives 0.02% (n = 420,000). U87-MG GRP78 promoter luciferase reporter, 16 h; note: potency is the fitted concentration of half-maximal effect; series mostly up to about 76 µM; % of control where 0% means no effect; nearly all actives have a fitted effect of over 35% in size
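Stably transfected U87-MG human glioma cells carrying a GRP78-based luminescent sensor were seeded at 1000 cells/well, pin-dosed with compounds and incubated 16 h. Luciferase reagent was then added, and end-point luminescence was read after 10 min at room temperature.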
12-LOX inh – blocks human arachidonate 12S-lipoxygenase; P18054; Potency, µM (top dose mostly 108 µM), without a hit: top-dose activity change, negative = inhibition, actives largely listed as inhibitors; actives 1.1% (n = 580,000); purified 12hLO, xylenol orange hydroperoxide absorbance; note: potency is the fitted concentration of half-maximal effect; % is set by controls: 0 for no effect and ±100 for the full control effect
Target sequence (P18054 whole entry, looked up): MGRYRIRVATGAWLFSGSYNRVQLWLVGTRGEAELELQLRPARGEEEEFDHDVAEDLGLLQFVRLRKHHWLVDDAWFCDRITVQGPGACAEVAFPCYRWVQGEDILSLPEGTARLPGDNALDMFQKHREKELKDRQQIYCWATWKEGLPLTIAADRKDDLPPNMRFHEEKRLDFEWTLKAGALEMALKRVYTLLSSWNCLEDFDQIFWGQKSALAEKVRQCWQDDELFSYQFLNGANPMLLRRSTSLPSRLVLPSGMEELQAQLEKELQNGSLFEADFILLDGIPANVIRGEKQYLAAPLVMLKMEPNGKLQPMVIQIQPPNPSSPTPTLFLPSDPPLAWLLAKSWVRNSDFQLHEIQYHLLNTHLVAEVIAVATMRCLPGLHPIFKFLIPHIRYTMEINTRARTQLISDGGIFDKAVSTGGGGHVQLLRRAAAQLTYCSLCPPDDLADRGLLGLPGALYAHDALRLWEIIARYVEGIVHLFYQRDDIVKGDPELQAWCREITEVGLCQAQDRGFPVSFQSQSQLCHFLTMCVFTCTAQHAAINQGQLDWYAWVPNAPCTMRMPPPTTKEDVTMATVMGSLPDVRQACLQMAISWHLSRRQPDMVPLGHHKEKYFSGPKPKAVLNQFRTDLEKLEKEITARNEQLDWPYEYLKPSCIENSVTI
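Purified human 12hLO (150 nM final) in 25 mM Hepes, 0.01% Triton X-100, pH 7.0 was preincubated 15 min at room temperature with compound. Then 40 uM arachidonic acid was added, 30 min. Hydroperoxide was read by Fe-XO absorbance ratio 573/405 nm.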
TRPML1 blocker – human mucolipin-1 channel inhibition | Q9GZU1 | TRPML1-inducible cells, Ca2+ dye fluorescence, FDSS; hits give low values; inhibition of EC80 agonist-evoked calcium signal | activity change, negative = inhibition, % (concentration not given with the values) | actives 0.02% (n = 390,000) | AID 624415; in the data active = activity change below about -50%; inconclusive = between about -30% and that limit;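 note: stimulus is agonist 54-4 at its EC80 concentration; % is set by controls: 0 for no effect and ±100 for the full control effect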
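Calcium fluorescence in TRPML1-DL cells induced overnight with Tet: a 110 s read after compound pin addition, then a 110 s antagonist read after challenge with 54-4 at 4 uM final (EC80).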
* hit, by the source's call; ? = inconclusive; . = not tested or not shown; ! = not confirmed by another sample; [ ] = another dose, or the depositor's remark. Unless noted, calls come from the whole dose curve; as a rule, active = well fitted curve in the direction sought with a large enough effect; inconclusive = small, poorly fitted or top-dose-only effect, or another doubt; inactive = no such curve, though single readings can be large; an effect the other way counts as inactive or inconclusive.

SMILES | Vif-A3F inh | Vif-A3G inh | TRPML1 agonist | Glioma ERSR ind | 12-LOX inh | TRPML1 blocker
COc1ccc(Oc2coc3c(CN(C)C)c(O)ccc3c2=O)cc1 | -2% | 1% | 1 | -4% | 2% | 23
NS(=O)(=O)c1ccc(Nc2nc(-c3ccc(F)cc3)cs2)cc1 | -12% | ? | 1 | 0% | 40µM* | -5
Cc1cc(N/N=C/c2ccc([N+](=O)[O-])o2)nc2ccccc12 | ? | 11µM* | 13 | 3% | -15% | 44
COc1ccc(C(=O)N[C@@H]2CN(C(=O)Nc3ccc(F)cc3)CCC[C@H]2O)cc1 | . | . | . | . | -37%[176 µM] | .
O=C(Cc1n[nH]c(=O)c2ccccc12)NCC(=O)N1CCN(c2ccc(F)cc2)CC1 | . | . | . | . | -1% | .
CN(C)c1ccc(/C=C/C(=O)c2cccnc2)cc1 | ? | 2% | 115* | 2% | 213% | -25
Cc1cc(Nc2ccc(O)cc2)ccc1N | . | 5% | -1 | -5% | . | .
Cc1ccc(CCN2CCC3(Cc4ccccc4CN([S+](C)(=O)[O-])C3)C2)cc1 (stereo not drawn) | . | . | . | . | 7.1µM* | .
Cc1ccc(C(=O)NC(=S)NNC(=O)COc2ccccc2C)cc1 | -8% | -1% | 1 | -1% | -26% | 23
CCOc1ccc(Br)cc1CNCCSc1nnnn1-c1ccccc1 | -3% | -6% | 12 | 32µM* | 5% | 38
COc1ccc2oc3c(ccc[n+]3C)c(=O)c2c1 | . | -4% | 0 | -2% | 13µM* | .
CC(CCc1ccccc1)N1CCN(Cc2ccccc2)CC1 (stereo not drawn) | 1% | 0% | 0 | -3% | 5.6µM* | -1
Cn1ccc2cc3c(cc21)CCN3C(=O)Nc1cccnc1 | 3% | -2% | 0 | 0% | 9.7µM*! | -3
COc1ccc(N2CCN(CC(O)COc3ccc(C)c(C)c3)CC2)cc1 (stereo not drawn) | 0% | 3% | 1 | -1% | ? | ?
N#Cc1ccc(-c2ccco2)nc1SCc1ccccc1 | 1% | ? | 8 | -6% | 3% | 35
C=CCn1c(N)c(C(=O)NCCC2=CCCCC2)sc1=S | -6% | -7% | 2 | 12% | 18µM* | 17
Cc1nsc(N)c1C(=O)OCc1csc(-c2ccccc2)n1 | . | . | . | . | 25µM* | .
CN(CC(=O)Nc1ccc2[nH]c(=O)[nH]c2c1)Cc1ccccc1N1CCCCC1 | . | . | . | . | -2% | .
CC1=CC(=O)C(C(C)C)=C/C1=N/OS(=O)(=O)c1ccccc1 | 10% | ? | 50* | -14% | -20% | -5
Cc1ccc(C(=O)OCC(=O)Nc2sc3c(c2C#N)CCCC3)cc1NC(=O)c1ccco1 | -3% | -4% | 0 | -4% | 35µM* | -1
CC(NC(=O)COC(=O)Cc1n[nH]c(=O)c2ccccc12)c1ccccc1 (stereo not drawn) | . | . | . | . | -5% | .
OCCCNC(=S)Nc1ccc(Cl)cc1 | . | . | . | . | 50µM* | .
COc1ccc(S(=O)(=O)N2CCN(Cc3cc(OC)c(O)c(OC)c3)CC2)cc1 | -6% | 5% | 0 | -4% | 0.56µM* | -3
CC(/C=C1\SC(=S)N(c2ccc(C(=O)O)cc2)C1=O)=C\c1ccccc1 | -6% | 0% | 1 | -7% | 35µM* | 16
CC(=O)c1cccc(NC(=O)/C=C/c2ccc([N+](=O)[O-])s2)c1 | ? | ? | 0 | -8% | -11% | -7
SMILES | Vif-A3F inh | Vif-A3G inh | TRPML1 agonist | Glioma ERSR ind | 12-LOX inh | TRPML1 blocker
CCCCCC1CCC(c2ccc(-c3ccc(SC(F)F)cc3)cc2)CC1 (stereo not drawn) | . | . | . | . | -28% | .
O=C(c1ccc(Cl)cc1)N1CC(CO)C2(CCNCC2)C1 (stereo not drawn) | . | . | . | . | 40µM* | .
CC(=O)c1ccc(N2CCN(CCS(=O)(=O)c3ccc(Br)cc3)CC2)cc1 | . | . | . | . | -28% | .
CN(C)c1ccc(-c2sc(Nc3ccccc3)n[n+]2-c2ccc(F)cc2)cc1 | -7% | 0% | -1 | -2% | 45µM* | -5
Cc1ccc(NS(=O)(=O)c2ccc(Cl)c(NC(=S)NC(=O)C3CCCCC3)c2)cc1Cl | 0% | -11% | 1 | -15% | 13µM* | -2
CSc1ccc(C2Nc3cccc4cccc(c34)N2)cc1 | -1% | -4% | . | 0% | ? | .
O=S(=O)(O)c1cc(I)c(O)c2ncccc12 | . | . | . | -5% | ? | .
COc1cc(/C=C/c2nc3ccccc3s2)cc(OC)c1OC | . | . | . | . | -11% | .
O=C(Nc1sc2c(c1C(=O)O)CCCC2)c1cccnc1 | . | . | . | . | 6% | .
Cc1nc2c(OCc3ccccc3)cccn2c1N(C)C(=O)C1CCCCC1 | . | -2% | 0 | -3% | 50µM* | -6
COc1ccc(NC(=O)c2ccccc2NC(=O)CSc2ncnc3ccccc23)cc1 | . | . | . | . | 8% | .
COc1ccccc1NC(=O)c1c(C)nc2ccccc2c1C(=O)O | -9% | 1% | 1 | 0% | 14µM* | 4
Cc1cccc(N2CCN(c3cc(C(=O)O)c4cc(NC(=O)C(C)(C)C)ccc4n3)CC2)c1 | . | . | . | . | 14µM* | .
CCOc1ccc(NC(=O)c2cc3cc(Br)ccc3oc2=O)cc1 | . | . | . | . | 29% | .
COc1ccc(NC(=O)c2sc3nc(-c4ccc(OC)cc4)cc(C(F)(F)F)c3c2N)cc1 | ? | ? | 2 | -3% | 7% | 16
Cc1c(CC=C(Cl)Cl)c(Cl)nc2c(C)cccc12 | . | . | . | . | 33% | .
O=C(NCCC(=O)N1CCN(c2ncccn2)CC1)c1ccc(Br)cc1 | . | . | . | . | 27% | .
O=C(CSc1nc2ccccc2n1CCc1ccccc1)N1CCOCC1 | 9% | 0% | 2 | -4% | -10% | -2
COc1ccc(-c2n[nH]c(=S)n2-c2ccc(C)cc2)cc1 | ? | 3% | . | -4% | 18µM* | .
COc1ccc(/C=C/C(=O)NC(=S)NNC(=O)c2c(-c3ccccc3)noc2C)cc1 | 3% | 2% | 2 | 4% | ? | 24
